These results are taken from ChEMBL document CHEMBL4513216, “Probing the Open Global Health Chemical Diversity Library for Multistage-Active Starting Points for Next-Generation Antimalarials” (ACS Infect Dis, 2020).

Screen size: about 69,000 compounds; about 8,600 (12%) showed an effect of 50% or more. The full list was thinned out, with strong results kept by preference.

The test deals with Plasmodium berghei. Description: Screen against P. berghei liver stage (PbLuc), transformed with Luciferase, at 10uM. In kind it is functional, HepG2. The following applies: tested at 10 uM.
As to `CC(C)Nc1nc2c(cc1C(=O)NCC1CC1)CCNCC2`, the INHIBITION is 32.7%. For `COc1cnc(C2(O)CCN(C(=O)c3scnc3C)CC2)c(OC)n1` the value was 36.7%; for `CC(=O)N1C[C@@H](c2ccsc2)[C@@H]2CN(Cc3ccccc3Cl)CC[C@@H]21`, 73.8%. For `Cn1c(N2CCOCC2)nc2cc(C(=O)N3CCCOCC3)ccc21` the value was -24.6%; for `Cc1cnc(N(C)Cc2cnc3ccccc3n2)nc1N(C)C`, 46.4%. The figure for `Cc1nnc([C@@]23CCO[C@@H]2CCN(S(C)(=O)=O)C3)o1` is 23.3%. In the case of `CC(C)NC(=O)[C@@H]1CC[C@@H]2[C@@H](CCN2Cc2cn(C)c3ccccc23)O1`, the INHIBITION was 65.1%. As for `CC1CCc2n[nH]c(C(=O)N3CCc4c(nc(N(C)C)[nH]c4=O)C3)c2C1` (stereo unspecified), the INHIBITION is on record as 16.3%. For `COc1ccc(S(=O)(=O)NC(=O)C(C)OC)c(OC)c1` (stereo unspecified) the value was 33%; for `COCCCN1Cc2cccc(NC(=O)C(C)(C)C)c2C1`, -21.1%. The figure for `Cc1occc1C(=O)N1CCC2(CC1)CN(Cc1nccs1)CCO2` is 30.3%; for `CCn1cc(NC(=O)CN2CCC(Oc3ccccc3C)CC2)c(C)n1` it is -0.275%; for `CCc1noc(C2CCCCN2C(=O)c2cccs2)n1` (stereo unspecified) it is 9.32%. The figure for `COCC1CN(C(=O)Nc2cc(Cl)cc(Cl)c2)CCO1` (stereo unspecified) is -42.9%; for `O=C(C1CCCN(Cc2cccc(F)c2)C1)N1CCc2sccc2C1` (stereo unspecified) it is 14.1%. Regarding `CN1CCCN(C(=O)c2ccn3ccnc3c2)CC1`, the INHIBITION is recorded as -60.7%. In the case of `Cc1cc(NC(=O)c2ccc(F)cc2Br)n(C)n1`, the INHIBITION was found to be -18.5%.

On to `CCOCC1c2c(ncn2C)CCN1C(=O)c1cscn1` (stereo unspecified), for which the INHIBITION is 60.2%. Turning to `CCOCCNC(=O)c1ccc(OC)cc1I`, the INHIBITION was found to be 14.4%. The figure for `COc1ccccc1OCC(=O)NCC(C)(O)c1ccccc1` (stereo unspecified) is 9.79%. As to `O=C(CS(=O)(=O)c1ccccn1)NC1CCCc2ccccc21` (stereo unspecified), the INHIBITION was determined as -17.8%. The figure for `COc1ccc(C(=O)N2CCOc3ccncc32)cc1` is 60%; for `Cc1nc(NC(=O)c2c3c(nn2C2CCS(=O)(=O)C2)CCC3)sc1C` (stereo unspecified) it is -14.9%; for `CCc1cc(NCCCNS(C)(=O)=O)nc(-c2ccncc2)n1` it is 15.2%. Regarding `Cn1cc(C(O)CNC(=O)c2ccc(F)cc2Cl)cn1` (stereo unspecified), the INHIBITION is recorded as 51.6%.

For `COc1ccccc1-n1nc(-c2ccco2)n(CC(=O)NC(C)C)c1=O`, the INHIBITION is on record as 45.6%.

Turning to `c1ccc2c(Cc3nnc([C@H]4CCN(C5CCCCC5)C4)o3)c[nH]c2c1`, the INHIBITION amounted to 8.67%. For `Cc1cccc(C(=O)N2CC(C(=O)NCC3CC3)C3(CCOCC3)C2)n1` (stereo unspecified) the value was 37.1%; for `Cc1ccnc(OC[C@@]23CCO[C@@H]2CCN(C2CCC2)C3)n1`, -16.9%. With `Cc1nc(C)n(C2CCCN(C(=O)c3sccc3C)C2)n1` (stereo unspecified), the INHIBITION is given as -19.6%. The figure for `COc1ccc(OCc2cc(C(=O)N3CCN[C@H](C)C3)n[nH]2)c(Cl)c1` is 65.1%; for `COCc1nc(CN2CC(Cc3ccccc3)CC2=O)no1` (stereo unspecified) it is -37.2%.

Turning to `CC1=CC[C@@H]2CN(C(=O)c3ccc(-c4nc[nH]n4)cc3)C[C@@H]2C1`, the INHIBITION is on record as 40.7%. Regarding `O=C(NCCN1CCOCC1)c1ccn(-c2ccccc2F)n1`, the INHIBITION worked out at -8.91%. For `CN1CC[C@]2(CN(Cc3nccs3)C[C@H]2c2ccccc2)C1=O` the value was -2.41%; for `CN(CCCC1CCCO1)S(=O)(=O)NCc1ccccc1` (stereo unspecified), 16.1%; for `O=C(CN1C(=O)CCC1=O)NCc1cc(C2CC2)n(C2CCCC2)n1`, 13.9%. The figure for `Cc1nc(C)n(CC2CN(CCOc3ccccc3F)CCO2)n1` (stereo unspecified) is 53.8%; for `CC(C)CN1CCCC12CCN(c1nncs1)C2` (stereo unspecified) it is 37.8%; for `COCCOCC(=O)Nc1ccc(C)cc1Br` it is -5.51%. For the compound `Cc1ncc2c(n1)CN(CCOCC(F)(F)F)CC2`, the INHIBITION came to 26.6%. For `CCC(NC(=O)NCc1cccc(N(C)C)n1)c1nccs1` (stereo unspecified) the value was 67.4%. For `COc1ccccc1CN1C[C@@H](F)[C@@H](OCc2nc3ccccc3[nH]2)C1` the value was 45.2%; for `COCC(=O)N1CCC2(COCc3cnc(NCc4ccco4)nc32)C1` (stereo unspecified), 24.3%; for `CCc1ccc2c(c1)C(CCNC(=O)CSC(F)(F)F)C(=O)N2` (stereo unspecified), 40.6%. `COc1c(C(=O)NCC(C)Sc2ccccc2)c(C)nn1C` (stereo unspecified): the INHIBITION was 29.1%. The figure for `Cn1ccnc1C(=O)NCc1cnc2n1CCN(CC1CC1)CC2` is -24.1%; for `COc1cc(CCC(=O)N2CCC(c3cnccn3)CC2)on1` it is 36.15%; for `CN1CCC(CN(C)S(=O)(=O)CC2CCCCC2)CC1` it is 72.3%. For `CCCC(=O)N1CC[C@@H]2[C@H](CC1)N(Cc1cccnc1)CCS2(=O)=O` the value was -1.53%; for `CCCc1nc(N2CCC(CCO)CC2)c2cnn(C)c2n1`, 60%; for `COCCN1CCC(C(=O)N(C)Cc2c[nH]c3ccc(C)cc23)C1` (stereo unspecified), 39.9%. For `CC(=O)c1cccc(-n2nc(C(C)=O)c(C(C)=O)c2C)c1` the value was 0.325%. Regarding `Cc1nc(C)n(Cc2cccc(NC(=O)NC(C)(CO)C3CC3)c2)n1` (stereo unspecified), the INHIBITION worked out at 47.4%. For `CCc1c(C(=O)N2CCN(c3cnccn3)CC2)cnn1C(C)(C)C` the value was -0.219%; for `N#Cc1cc(NC(=O)c2ccccc2)ccc1N1CCC(O)CC1`, -4.86%; for `CN1CC[C@]2(CN(CC3CCOCC3)C[C@H]2c2ccccc2)C1=O`, 43.4%. The figure for `CC(C)NC(=O)Cn1cc(-c2ccccc2)ncc1=O` is 12.9%; for `COc1cccc(CCC(=O)N2CCN(CC(C)(C)O)CC2)c1` it is 4.3%; for `CCc1ncc2c(n1)CN(C(=O)COC)C2` it is -7.35%. For `Cc1[nH]c2c(C)ccc(C)c2c1CC(=O)NCCCNc1cccnc1` the value was 36.7%; for `CCc1noc(CN2CCCC2c2noc(C3CC3)n2)n1` (stereo unspecified), 27.4%; for `O=C(Cc1cccnc1)N1CCCC(c2cc(C(F)(F)F)[nH]n2)C1` (stereo unspecified), 50.8%. As for `Cc1cc(CCC(N)=O)cc(C2CCCN2Cc2cnc(C)nc2)n1` (stereo unspecified), the INHIBITION is listed as 52%.

With `CC(=O)N1CCC(Cc2nccnc2-c2c(C)n[nH]c2C)C1` (stereo unspecified), the INHIBITION was -14.1%. The figure for `CC(C)(C)CC(=O)N1CCCC2(CC(C(=O)Nc3ccccc3)=NO2)C1` (stereo unspecified) is -32%.

Consider `CN(CCc1ccncc1)C1CCCN(Cc2noc(C3CC3)n2)C1` (stereo unspecified), for which the INHIBITION is 14.8%.

`COc1cccc(-c2cnc(CNC(C)(C)c3nc(C)cs3)o2)c1`: the INHIBITION was determined as -16%. For `CCS(=O)(=O)N[C@H]1CN(CC(C)(C)N2CCOCC2)C[C@@H]1C1CC1` the value was 18.5%; for `O=C(CCc1cncc(F)c1)NS(=O)(=O)c1ccc(F)cc1F`, 30.3%. The figure for `CCN1CCN(C)C2(CCN(C(=O)CC(F)(F)F)CC2)C1=O` is 71.3%; for `CC1CCN(C(=O)NCCc2cc(F)ccc2F)C1` (stereo unspecified) it is -21.2%. The figure for `c1ccc(CCN2CCCC2c2ccnc(Nc3cnccn3)n2)cc1` (stereo unspecified) is 25.8%.

As to `O=C1CC[C@H]2[C@H](CCN2C(=O)C2CCCO2)N1Cc1cccnc1` (stereo partly specified), the INHIBITION is listed as 5.96%. For `Cc1nc(C)c(C(=O)N2CCc3cc(F)ccc3C2C)o1` (stereo unspecified) the value was 52.6%; for `CCc1nccn1-c1cccc(C2CCCN(C3CCCCC3)C2)n1` (stereo unspecified), 24.8%; for `O=C(NCCc1ccccn1)C1(n2cnnn2)CCCCC1`, 46.4%. For `COc1ccc2c(c1)CC(NCc1cccc(OCC(N)=O)c1)CC2` (stereo unspecified) the value was 43.4%; for `CCOc1cccc(C2CC(=O)NCc3nc(N)sc32)c1` (stereo unspecified), 42.2%; for `Cc1ccsc1CNC1CCCN(Cc2noc(C3CC3)n2)C1` (stereo unspecified), 31.8%. For `CC(C)COCC(NC(=O)c1cc[nH]n1)c1ccco1` (stereo unspecified) the value was 53.8%; for `CN(C)C(c1ccccn1)C1CCC(CNC(=O)C2CC2)CC1` (stereo unspecified), -103%; for `O=S(=O)(C1CC1)N1CCn2c(Cn3cccn3)cnc2C1`, 41%.

`COCC1c2c(cnn2CC2CC2)CCN1Cc1ccc(OC)cc1` (stereo unspecified): the INHIBITION stood at 53.1%. For `O=C(CC1CNCCO1)N1CCC(c2cc(N3CCCC3)ncn2)CC1` (stereo unspecified) the value was -23.2%; for `CCC(Nc1ccc(CCN2CCOCC2)cc1)C(N)=O` (stereo unspecified), -28.8%. The figure for `CC(C)n1cnc2c(N3CCCC3)nc(C3CCNCC3)cc21` is -3.52%. The figure for `CC(C)[C@@H](CO)Nc1cc(-c2cn[nH]c2)ncn1` is 56%; for `NC(=O)CN1CCC(c2noc3cc(F)ccc23)CC1` it is 18.7%. Regarding `CN(Cc1ccccc1CN1CCCC1)c1ncnc2[nH]ccc12`, the INHIBITION was determined as -42.1%. On to `CC(C)c1nnc2n1CC(CNCc1ccc3c(c1)OCCO3)CC2` (stereo unspecified), for which the INHIBITION is reported as 17%. The figure for `CCc1nc(CN2CCCN(C(=O)COC)CC2)cs1` is -61.4%; for `OC(COc1ccccc1)CN1CCc2c(ncn2C2CC2)C1` (stereo unspecified) it is 5.97%. For `N[C@@H]1CCCN(C(=O)Cc2c[nH]c3ccccc23)[C@H]1c1ccccc1F` the value was 32.5%; for `CC(C)CN1C[C@H]2CCN(Cc3cccnc3)CC[C@H]2S1(=O)=O`, 42.1%. For `CCc1nccn1CC(=O)Nc1cccc(N2CCCC2)c1` the value was 74.55%.

As for `CCCNC(=O)COc1cc(C)c2c(C)nn(-c3ccccc3)c2n1`, the INHIBITION was determined as 31.3%.

With `COCCN1CCCC1c1nccnc1Nc1nc(C)cs1` (stereo unspecified), the INHIBITION is given as 16.9%. For `O=C1CCCN1CC1CN(C(=O)C2CCOCC2)Cc2nccn2C1` (stereo unspecified) the value was 0.542%; for `Cc1cc(C)c2c(c1)C(CC(=O)O)C(=O)N2` (stereo unspecified), 54.8%. The figure for `O=C1NCCCN1Cc1nc(-c2ccc(N3CCCCC3)cc2)no1` is 26.4%; for `CC(=O)N1CCC(CCc2ccnc(NC(=O)c3ccccn3)c2)CC1` it is 21.95%.

As for `CCNC(=O)N(C)C1CCCc2nc(C)sc21` (stereo unspecified), the INHIBITION turned out to be 64.9%.

Take `CN(CC1COc2ccccc2O1)C(=O)CCn1cncn1` (stereo unspecified): the INHIBITION is given as 44.05%.

Take `COC[C@]1(O)CCN(Cc2cnc(N(C)C)nc2)CC1(C)C`: the INHIBITION was determined as -28.9%. For `CCc1nn(C)c(Cl)c1CN1CCN(c2nc(C(N)=O)cs2)CC1`, the INHIBITION is on record as 24.1%. The figure for `CN(C)S(=O)(=O)c1ccc(-c2nc(C#N)c(NC(C)(C)C)o2)o1` is 16%.

Consider `CCN(CC)[C@@H]1CN(Cc2ccc(C)o2)[C@@H]2CCCO[C@H]12`, for which the INHIBITION stood at 63.1%.

On to `Cc1noc(C2CCC3(CCN(C(=O)c4cnccn4)CC3)O2)n1` (stereo unspecified), for which the INHIBITION was found to be -4.32%. Turning to `CSc1nnc(CC2CCN(C(=O)COc3cccnc3)CC2)n1C`, the INHIBITION is reported as 73%. The figure for `COC1CCN(c2ccc(NC(=O)Cn3cccn3)cc2)CC1` is 8.31%.
